ALDH1A1 inh = ALDH1A1 (human) enzyme inhibition; Purified ALDH1A1, NADH fluorescence, propionaldehyde substrate; Potency, µM (doses to about 75.3 µM), for the others: top-dose activity, negative = inhibition, hits mostly inhibitors; 7.3% of 220,000 active; AID 1030;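 further: potency means the concentration at half of the fitted maximal effect; plate controls were no enzyme wells and a reference inhibitor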
Target sequence (P00352 whole entry, looked up): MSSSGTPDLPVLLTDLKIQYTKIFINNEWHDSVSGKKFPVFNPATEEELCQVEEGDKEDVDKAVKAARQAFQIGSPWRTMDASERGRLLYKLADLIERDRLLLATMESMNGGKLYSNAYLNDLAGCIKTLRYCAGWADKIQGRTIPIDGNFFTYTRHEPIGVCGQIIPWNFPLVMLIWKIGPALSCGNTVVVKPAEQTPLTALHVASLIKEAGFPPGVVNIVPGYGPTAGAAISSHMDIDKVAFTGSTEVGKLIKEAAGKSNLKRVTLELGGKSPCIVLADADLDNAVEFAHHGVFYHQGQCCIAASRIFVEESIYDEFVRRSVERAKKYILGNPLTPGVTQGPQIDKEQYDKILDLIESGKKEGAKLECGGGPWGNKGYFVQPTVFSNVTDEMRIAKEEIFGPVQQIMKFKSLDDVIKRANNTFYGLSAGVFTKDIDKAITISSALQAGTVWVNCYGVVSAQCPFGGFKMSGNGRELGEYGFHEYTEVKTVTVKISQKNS
IMPase cell inh = membrane-permeable compound that blocks inositol monophosphatase | P97697 | CHO-M1 cells, IP1 accumulation, HTRF TR-FRET ratio | inhibition (IP1 accumulation), % at 46.1 µM | 120,000 tested, under 10 active | AID 901; active means well fitted curve in the direction sought with a large enough effect in the signal ratio, not every such curve was filed as active; inconclusive means small, poorly fitted or top-dose-only effect, or a change in a side signal; inactive means no such curve, though single readings can be large or run the other way; the % refers to the signal ratio;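 further: cells stimulated with carbachol in lithium chloride buffer; plate controls were DMSO basal wells for no effect and reference inhibitor wells for full effect; higher means more IMPase inhibition seen as more IP1 and lower FRET ratio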
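Cellular IMPase inhibition is scored as a rise in cytosolic IP1, detected by competitive TR-FRET between d2-labelled IP1 and a europium anti-IP1 antibody. M1-expressing CHO cells were stimulated with carbachol for 30 min at 37C, with lithium (50 mM LiCl) present in the buffer.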
HPGD block = blocks human HPGD enzyme activity; P15428; purified HPGD, NADH fluorescence kinetic, PGE2 substrate; Potency, µM, for the others: at the highest dose activity change, negative = inhibition, most hits filed as inhibitors; 4.3% of 150,000 active; AID 894; further: potency means the concentration at half of the fitted maximal effect
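NADH formation kinetics: reaction with 30 uM PGE2 and 1 mM NAD+ (final), 20 nM enzyme, Tris-HCl pH 8 with Tween 20, after 15 min compound preincubation at room temperature. Fluorescence change, last versus first of five reads.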
* = called active by the depositor; ? = inconclusive; nt = no result given; [ ] = another dose, or the depositor's remark. Rows were chosen to be rich in hits. Some 9% of all compounds tested hit in one or more screens of this group. Unless noted, the call rests on the fitted dose curve; in most records, active means well fitted inhibition curve with a large enough effect (not every such curve was filed as active); inconclusive means small, poorly fitted or top-dose-only effect, or another doubt; inactive means no such curve, though single readings can be large or run the other way. Unless noted, on the % scale 0 is the no-effect control and ±100 the full control effect.

SMILES	ALDH1A1 inh	IMPase cell inh	HPGD block
Cc1ccc(C(=O)CNc2ccc(Br)cc2)cc1	18µM*	0	-24%
Cc1nn(C)c(N)c1[N+](=O)[O-]	-2%	nt	nt
N#Cc1cccc(NC(=O)N2CCC3(CC2)CCN(C(=O)c2ccco2)CC3)c1	10µM*	nt	-9%
Cc1nc(Nc2ccccc2)sc1C(=O)Nc1ccccc1	-6%	nt	nt
CCOC(=O)N=Nc1c(O)n(CC)c2ccccc12	-6%	nt	-3%
COc1cccc(C2c3[nH]c4ccccc4c3CCN2C(=O)Cn2cncn2)c1OC (centres undefined)	9.5µM*	nt	nt
COC(=O)c1cccnc1NC(=S)NNC(=O)c1ccccc1	?	8	25µM*
O=C(O)C1CC=CCC1C(=O)Nc1ccc(Oc2ccc(Cl)cc2)cc1 (centres undefined)	1.4µM*	nt	-11%
C=C[C@@]1(C)CC(=O)[C@@]2(O)[C@@]3(C)[C@@H](O)CCC(C)(C)[C@@H]3[C@H](O)[C@H](OC(C)=O)[C@@]2(C)O1	8%	0	-8%
CCc1ccc(N(C(=O)c2csnn2)C(C(=O)NC(C)(C)C)c2cccnc2)cc1 (centres undefined)	13µM*	nt	nt
COc1cccc(Nc2ncc3nc(CCc4ccccc4)c(=O)n(CCC#N)c3n2)c1	-10%	nt	?
CC(=O)C1=C(C)Nc2ncnn2C1c1ccccc1Cl (centres undefined)	25µM*	?	nt
COc1ccccc1-c1ccc(Nc2cccc(C(C)=O)c2)nn1	?	-3	-16%
CC(NS(=O)(=O)c1ccc(Cl)cc1)C(=O)NCc1ccco1 (centres undefined)	-3%	2	-8%
Cc1[nH]n(-c2ccccc2)c(=O)c1C1(C(F)(F)F)C(=O)N(c2ccc(F)cc2)C2=C1C(=O)CC(C)(C)C2 (centres undefined)	-1%	2	-14%
CC(C)C(=O)NC(=S)Nc1ccccc1C(F)(F)F	?	3	nt
CC1CCN(c2ccc(C(=O)O)cc2NS(=O)(=O)c2ccc(Br)cc2)CC1	?	nt	-30%
COc1ccc(C(=O)OC2=C(C(=O)c3ccccc3)N(C)S(=O)(=O)c3ccccc32)cc1OC	nt	2	nt
CC1=C(C(=O)Nc2ccc([N+](=O)[O-])cc2)C(c2cccc(C(F)(F)F)c2)NC(=S)N1c1ccccc1 (centres undefined)	14µM*	-3	-18%
CN(C)/C=C(\C#N)C(=O)N/N=C(\CC(=O)C(F)(F)F)c1ccco1	-9%	nt	nt
O=C(/C=C/Nc1ccccc1F)c1cccs1	?	3	-11%
CCOc1ccc(C(C)=O)cc1N1C(=O)C2C3C=CC(O3)C2C1=O (centres undefined)	22µM*	1	28µM*
Cc1ccc(Cn2cc(SCC(N)=O)c3ccccc32)cc1	-6%	nt	nt
C=CCN1C(=O)/C(=N/n2cnnc2)c2ccccc21	0.063µM*	2	-6%
COc1ccc(NS(=O)(=O)c2cc(NC(=O)c3ccncc3)ccc2N2CCOCC2)cc1	3%	nt	-12%
SMILES	ALDH1A1 inh	IMPase cell inh	HPGD block
COc1ccc(S(=O)(=O)NCC(c2cccnc2)N2CCN(c3ccc(F)cc3)CC2)cc1C (centres undefined)	?	4	-1%
O=C1NC(=O)[C@@]2(CCOc3ccc(F)cc32)N1	1%	nt	-2%
O=C(CCN1CCOCC1)c1ccc2c(c1)OCCO2	0.45µM*	-6	-25%
CCOc1cc(NC(=O)c2cnccn2)c(OCC)cc1NC(=O)c1ccc(OC)cc1	5%	12	-11%
O=C(CCc1nc2ccccc2c(=O)[nH]1)OCC(=O)N1CCN(S(=O)(=O)c2ccccc2)CC1	-3%	-3	3%
CCOC(=O)C1(Cc2ccc(OC)cc2)CCN(C(=O)Cn2cnnn2)CC1	-1%	nt	nt
O=S(=O)(c1ccccc1F)N1CCN(Cc2nc3ccccc3[nH]2)CC1	11µM*	-2	-7%
Nc1ccccc1C(=O)CC(N)C(=O)O (centres undefined)	-10%	-2	-2%
C=CCO/N=C(/C)c1ccc(Oc2cnccn2)cc1	8%	nt	nt
Cc1c(NC(=O)c2nc3ccccc3nc2N2CCCCC2)cccc1[N+](=O)[O-]	nt	3	nt
Cc1ccc(-n2cc(C(=O)c3ccccc3O)cn2)cc1	?	5	?
O=C(CSc1nccc(=O)[nH]1)N1N=C2/C(=C/c3ccco3)CCCC2C1c1ccco1 (centres undefined)	14µM*	nt	nt
CC(C)Nc1nc(Cl)nc(N(C#N)CN2C(=O)c3ccccc3S2(=O)=O)n1	22µM*	nt	nt
COc1ccc(C(=O)NCC(=O)OCC(=O)NCCC2=CCCCC2)cc1	16µM*	nt	nt
Cc1onc(-c2c(F)cccc2Cl)c1C(=O)N1CCN(c2ncccn2)CC1	7%	nt	nt
Cc1ccc(NC(=O)CC(O)(C(F)(F)F)C(F)(F)F)cc1	14%	-3	-9%

Screening results from PubChem BioAssay.
